The campaign covered roughly 2,100 compounds. About 590 (28%) were called active. Not shown: some 42% with an inconclusive outcome. Some of the results follow. Values without a mark were called inactive. The call rests on the fitted dose curve; in most records, active means well fitted inhibition curve with a large enough effect; inconclusive means small, poorly fitted or top-dose-only effect; inactive means flat fitted curve, though single readings scatter.
Potency means the concentration at half of the fitted maximal effect.

Sequence of DNA dC->dU-editing enzyme APOBEC-3F (Homo sapiens) (Q8IUX4 whole entry, looked up): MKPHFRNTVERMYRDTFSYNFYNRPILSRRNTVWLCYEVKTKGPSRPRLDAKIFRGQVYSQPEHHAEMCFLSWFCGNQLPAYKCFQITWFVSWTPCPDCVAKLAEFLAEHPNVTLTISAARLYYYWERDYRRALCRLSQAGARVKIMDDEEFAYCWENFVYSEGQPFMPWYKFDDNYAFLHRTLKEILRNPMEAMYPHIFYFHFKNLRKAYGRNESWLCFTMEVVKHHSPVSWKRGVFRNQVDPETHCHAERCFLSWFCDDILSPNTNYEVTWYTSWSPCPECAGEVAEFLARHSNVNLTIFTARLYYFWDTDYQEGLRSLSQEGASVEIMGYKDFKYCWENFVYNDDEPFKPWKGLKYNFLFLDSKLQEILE

For this assay, the target named is DNA dC->dU-editing enzyme APOBEC-3F (Homo sapiens) (UniProt Q8IUX4). Nature of the assay: qHTS for inhibitors of Vif-A3F interactions: Cherry picks. Further: nearly all actives have a fitted effect of over 70% in size.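 On max response: % of control where 0% means no effect; active compounds raise eYFP fluorescence by blocking Vif-driven A3F loss.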 The note with it: HeLa A3F-eYFP + Vif (tagged APOBEC3F with the HIV-1 protein that degrades it), eYFP fluorescence, 24 h. In short, it runs like this:
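Read-out: yellow fluorescence (ex 488 nm, em 500-530 nm) by laser-scanning cytometer after 24 h compound exposure, several concentrations, at 37 deg C. Cells: HeLa line stably co-expressing Vif and C-terminally eYFP-tagged A3F; MG132 served as positive control.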
A general note: qHTS replaces the single test concentration by a dilution series.
Regarding `CC(NC(=S)Nc1cccc(C(F)(F)F)c1)C(C)(C)C` (configuration not stated), the max response was 1.09%. Still for that read-out and setting: the figure for `Cc1[nH][nH]c(=O)c1C(c1c(C)[nH][nH]c1=O)c1cn(Cc2ccccc2Cl)c2ccccc12` is -24.8%. Take `Cc1ccc2nc(/C(C#N)=C/c3ccc(O)c(O)c3)[nH]c2c1`: the Potency is 15.8 µM (active).

As to `COc1cc(/C=C(\C#N)c2nc3ccc(C)cc3[nH]2)ccc1OC(C)C`, the Potency is 20.6 µM (active). `C=CCNC(=S)N/N=C/c1ccc(C)cc1C`: the max response is -2.08%.

`CCN(CC)c1ccc(NC(=O)c2ccc(=O)[nH]c2)cc1S(=O)(=O)Nc1ccccc1OC`: the max response is -20.2%.

On to `O=[N+]([O-])c1ccc(N/N=C/c2c[nH]c3ccccc23)cc1`, for which the Potency was 14.6 µM (active). Same read-out and setting: the figure for `Cc1[nH]c2ccccc2c1/C=N/Nc1ccc([N+](=O)[O-])cc1` is 18.4 µM (active); for `COc1ccccc1NS(=O)(=O)c1cc([N+](=O)[O-])ccc1N/N=C/c1c(C)[nH]c2ccccc12` it is 1.98 µM (active). For the molecule `O=C(N/N=C/c1c[nH]c2ccccc12)C1COc2ccccc2O1` (configuration not stated), the max response was 4.43%.

On to `COc1ccccc1NS(=O)(=O)c1cc([N+](=O)[O-])ccc1N/N=C/c1c[nH]c2ccccc12`, for which the Potency was 13 µM (active). `COCCCNC(=S)N/N=C/c1ccc(OC)cc1`: the max response is -0.494%. On the same count and under the same terms, the figure for `CCn1c2ccccc2c2cc(NC(=O)c3ccc(=O)oc3)ccc21` is -28.9%. The same measure, in the same setting: the figure for `O=C(CSc1nc2ccccc2s1)c1cc2ccccc2o1` is -2.01%; for `COc1ccccc1NC(=O)Cc1ccc(-c2ccccc2)cc1` it is 3.04%.

Consider `CCC(=O)Nc1nonc1-c1nc2ccccc2n1Cc1ccccc1`, for which the max response was -26.4%. Turning to `CSc1nsc(/C=C/Nc2ccc(F)cc2)c1C#N`, the max response is -9.4%.

For the molecule `CC1=CN2C(=N)/C(=C/c3ccc([N+](=O)[O-])o3)C(=O)N=C2S1`, the Potency was 14 µM (active). In the case of `O=C1c2ccccc2-c2onc3c(N4CCN(C5CCCCC5)CC4)cc(NCCO)c1c23`, the Potency was 3.66 µM (active).

Regarding `CCOc1cc(/C=C2\N=C(SC(C)C(N)=O)N(c3ccc(OC(F)F)cc3)C2=O)ccc1O` (configuration not stated), the Potency was 15.8 µM (active).

Turning to `COc1ccc(-c2nc3cnccn3c2NC2CCCCC2)cc1-c1cccc(Cl)c1`, the max response was -28.6%. For `CN(C)S(=O)(=O)c1ccc2c(c1)/C(=C/c1cc3c([nH]1)CCCC3)C(=O)N2`, the Potency was 2.23 µM (active). On to `CC(=O)c1cccc(-c2ccnc3c2CC(C(=O)Nc2ccc(Cl)cc2)O3)c1` (configuration not stated), for which the max response was -28.2%. Consider `C(=C\c1ccco1)/C1=NN(c2ccccc2)C(c2ccco2)C1` (configuration not stated), for which the max response is -27.8%. Regarding `O=C(Cn1ncc(Cl)c(Cl)c1=O)N1CCN(S(=O)(=O)c2ccc3ccccc3c2)CC1`, the max response is -29%. Same read-out and setting: the figure for `CCC(C)Sc1cc(-c2nc3ccccn3c2NC2CCCCC2)ccc1OC` (configuration not stated) is -11.6%. On to `Nc1c(C(=O)Nc2ccc(S(=O)(=O)N3CCCC3)cc2)sc2nc3ccc(OC(F)(F)F)cc3cc12`, for which the Potency was 20.6 µM (active). On to `NNC(=S)Nc1c(F)cc(F)cc1Br`, for which the max response was 1.43%.

On to `Cc1coc(NC(=O)CSc2nc(-c3ccncc3)cc(C(F)(F)F)c2C#N)n1`, for which the Potency is 13 µM (active). On to `CCOc1ccc(N/C=C/C(=O)c2cc(OC)c(OC)c(OC)c2)cc1`, for which the max response is -29.8%. Same read-out and setting: the figure for `CCCc1nc2c(C)cc(Br)cn2c1Cc1ccccc1` is -22.2%. In the case of `Cc1ccc(-c2nc(-c3cc4cccc(OCc5cccc(F)c5)c4oc3=O)no2)cc1`, the Potency was 18.4 µM (active). The same measure, in the same setting: the figure for `CS(=O)(=O)Nc1ccc(C2=NN(S(C)(=O)=O)C(c3ccc4c(c3)OCO4)C2)cc1` (configuration not stated) is 17.7 µM (active). On to `CC12CC3CC(C)(C1)CC(C(=O)NC(=S)N1CCOCC1)(C3)C2`, for which the max response is 4.69%. For the molecule `Clc1ccccc1Cn1c(/C=C/c2ccco2)nc2ccccc21`, the max response is -8.9%. The same measure, in the same setting: the figure for `CCN(CC)C(=O)Cn1c(=O)n(-c2ccccc2)c(=O)c2c3c(sc21)CCC3` is 1.37%; for `COc1ccc2nc(NC(=S)NC(=O)c3ccco3)sc2c1` it is -0.262%. Regarding `CC1(C(=O)Nc2ccc3c(c2)OCO3)Cc2c(-c3ccccc3)ccnc2O1` (configuration not stated), the max response was -25.3%. In the case of `CCc1ccc(C2=NN(S(C)(=O)=O)C(c3cccs3)C2)cc1` (configuration not stated), the Potency was 15.8 µM (active).

In the case of `COc1ccc(-c2cc(-c3nnc(COC(=O)c4ccncc4)o3)c3ccccc3n2)cc1OC`, the max response was 2.21%. As for `Cc1cc(C)c2cc3c(N)c(C(=O)Nc4c(C)[nH]c(=O)[nH]c4=O)sc3nc2c1`, the Potency was 13 µM (active). On to `CN1/C(=C\C=C(/C#N)C(=O)Nc2ccc(Cl)cc2)C(C)(C)c2ccccc21`, for which the Potency was 3.14 µM (active). On the same count and under the same terms, the figure for `Nc1c(C(=O)c2ccccc2)sc2nsc(SCCN3CCCC3)c12` is 14 µM (active).

Turning to `CCN(C)c1ccc(/C=C/c2ccnc3ccccc23)cc1`, the Potency was 13 µM (active). For `O=C1c2cccc3c([N+](=O)[O-])ccc(c23)C(=O)N1c1ccccn1`, the max response was -0.304%.

For `Cc1cccc(CSc2cccc3cccnc23)c1`, the max response is 2.73%. Turning to `CCOC(=O)c1cnc(-n2nc(C)cc2C)nc1NNc1cc(C)nc(-c2ccccc2)n1`, the max response is 0.647%. On the same count and under the same terms, the figure for `C/C(=N\NC(N)=S)C12CC3CC(CC(C3)C1)C2` is 3.49%.

With `CCCNc1c(F)c(F)c2c(C)c3ccccc3nc2c1F`, the Potency was 14 µM (active). `C/C(=N/NC(N)=S)c1ccc(Br)s1`: the max response was 1.12%.

With `CSc1nc(N)c(C#N)c(-c2ccccc2Cl)c1C#N`, the max response is -19.1%.

On to `Cc1[nH]c2ccccc2c1/C=C/C(=O)c1ccccc1`, for which the Potency was 20.6 µM (active).

Regarding `Cc1ccc(NC(=S)NC(=O)c2ccc(F)cc2)cc1S(=O)(=O)Nc1cccc(Cl)c1`, the max response is -16.8%. Still for that read-out and setting: the figure for `COc1cc(/C=N/Nc2ccc(Cl)nn2)cc(OC)c1O` is 2.03%; for `CCn1c(SCC(=O)Nc2cccc(O)c2)nc2c1c(=O)n(C)c(=O)n2C` it is 0.997%. As for `N#C/C(=C/c1cccs1)c1ccccn1`, the Potency was 17.7 µM (active). Still for that read-out and setting: the figure for `CN(C)c1ccc(/C=C/c2ccnc3ccccc23)cc1O` is 11.6 µM (active).

The values are drawn from PubChem BioAssay AID651814 (National Center for Advancing Translational Sciences (NCATS), 2012).
